According to PubChem BioAssay (EPA / NIEHS):
The source made the active and inactive calls. The calls were made as follows: active = hit-call score of the fitted dose curve at least 0.9, where 1 is the maximum; inactive = score below 0.9.

Experiments:
[1] = ATG_CRE_CIS: Attagene CIS-FACTORIAL HepG2 Assay for human cAMP Responsive Element (CRE) binding protein 3 (AID 2282926); conditions: HepG2 CRE cis-reporter, Attagene multiplexed mRNA; actives raise or lower the signal
Method in brief: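 Human liver HepG2, transient MRTU transfection, 24 h compound exposure. Total RNA → oligo(dT) RT → PCR → 6-FAM primer extension → HpaI cut → CE. Activity called both directions vs DMSO.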

[2] = target: CCAAT/enhancer-binding protein beta (Homo sapiens) (UniProt P17676); experiment: ATG_C_EBP_CIS: Attagene CIS-FACTORIAL HepG2 Assay for human CCAAT/Enhancer Binding Protein (C/EBP) beta (AID 2282927); conditions: HepG2 Attagene cis-factorial transcription factor reporter; actives raise or lower the signal
Method in brief: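 Chemical-treated HepG2 cells (24 h) bearing cis-regulated reporter constructs were processed for total RNA, then reverse transcription, PCR amplification, fluorescent primer extension and fragment analysis; gain- and loss-of-signal were fitted against DMSO.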

[3] = ATG_CMV_CIS: Attagene CIS-FACTORIAL HepG2 Assay for human CMV (Internal Marker) (AID 2282928); conditions: HepG2 CMV promoter reporter, transcription factor profiling; actives raise or lower the signal;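 also: endpoint acts as a background internal control marker rather than a target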
Method in brief: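 HepG2 cells transiently transfected with multiple cis-regulated reporter units; 24 h compound exposure. Reporter mRNA quantified by RT-PCR, 6-FAM primer-extension labeling, HpaI digestion and capillary electrophoresis; bidirectional fitting against DMSO baseline.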

[4] = ATG_DR4_LXR_CIS: Attagene CIS-FACTORIAL HepG2 Assay for human Liver X Receptor (LXR), DR4 submotif (AID 2282929); conditions: HepG2 Attagene DR4 cis-reporter, mRNA transcription; actives raise or lower the signal
Method in brief: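 Measures endogenous transcription factor activity via a DR4-driven reporter transcript in human HepG2 cells. Compounds incubated 24 h; mRNA quantified by RT-PCR and capillary electrophoresis, analysed as gain or loss of signal versus DMSO.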

[5] = target: Aryl hydrocarbon receptor (Homo sapiens) (UniProt P35869); experiment: ATG_Ahr_CIS: Attagene CIS-FACTORIAL HepG2 Assay for human Aryl Hydrocarbon Receptor (Ahr) (AID 2282930); conditions: HepG2 AhR cis-factorial reporter transcription; actives raise or lower the signal
Method in brief: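 Following 24 h of chemical dosing, transfected HepG2 liver cells with cis-driven reporter units were lysed for RNA; reporter mRNA was quantified via RT-PCR and capillary electrophoresis, and responses fitted bidirectionally from DMSO.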

[6] = ATG_AP_1_CIS: Attagene CIS-FACTORIAL HepG2 Assay for human Activator Protein 1 (AP-1) (AID 2282931); conditions: HepG2 Attagene cis-factorial AP-1 reporter mRNA; actives raise or lower the signal
Method in brief: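 Bidirectional concentration-response fitting against DMSO controls. Underlying signal: reporter mRNA from cis-promoter constructs in transiently transfected HepG2, measured after 24 h by RT-PCR and capillary electrophoresis.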

[7] = ATG_AP_2_CIS: Attagene CIS-FACTORIAL HepG2 Assay for human Activator Protein 2 (AP-2) (AID 2282932); conditions: HepG2 AP-2 cis-reporter, Attagene transcription factor profiling; actives raise or lower the signal
Method in brief: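 Bidirectional curve fitting against DMSO was applied to reporter mRNA signals from HepG2 cells 24 h after dosing. Cis-promoter reporter units, transiently transfected, were read by RT-PCR plus capillary electrophoresis.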

[8] = ATG_BRE_CIS: Attagene CIS-FACTORIAL HepG2 Assay for human Bone Morphogenetic Protein (BMP) Response Element (BRE) (AID 2282933); conditions: HepG2 BMP response element reporter, Attagene transcription factor profiling; actives raise or lower the signal
Method in brief: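 HepG2 cells transiently transfected with CIS reporter units (endogenous TF activity, BMP response element), dosed 24 h. Reporter mRNA quantified by RT-PCR, fluorescent labelling and capillary electrophoresis; bidirectional fit vs DMSO baseline.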

[9] = target: Retinoic acid receptor alpha (Homo sapiens) (UniProt P10276); experiment: ATG_DR5_RAR_CIS: Attagene CIS-FACTORIAL HepG2 Assay for human Retinoic Acid Receptor Alpha (RARE), DR5 submotif (AID 2282934); conditions: HepG2 Attagene cis-factorial RARE DR5 reporter, mRNA; actives raise or lower the signal
Method in brief: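 Transfected HepG2 reporter cells are exposed to chemicals for 24 h. Then RNA is extracted and the DR5 element reporter transcript is measured by RT-PCR and capillary electrophoresis, with bidirectional curve fitting relative to DMSO.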

[10] = target: Transcription factor E2F1 (Homo sapiens) (UniProt Q01094); experiment: ATG_E2F_CIS: Attagene CIS-FACTORIAL HepG2 Assay for human E2F Transcription Factor 1 (AID 2282935); conditions: HepG2 Attagene cis-reporter, E2F reporter RNA transcripts; actives raise or lower the signal
Method in brief: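 Multiplexed cis-reporter assay: HepG2, transient transfection, 24 h dosing, mRNA quantitation by labeled RT-PCR and CE.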

[11] = ATG_E_Box_CIS: Attagene CIS-FACTORIAL HepG2 Assay for human Enhancer Box (E-box) (AID 2282936); conditions: HepG2 E-box cis-reporter transcription, actives raise or lower the signal
Method in brief: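 Multiplexed CIS reporter system in transiently transfected HepG2 cells measures native transcription factor activity. Reporter RNA after 24 h exposure is profiled by RT-PCR-capillary electrophoresis.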

[12] = ATG_M_61_CIS: Attagene CIS-FACTORIAL HepG2 Assay for M61 Transcription Factor (Internal Marker) (AID 2282937); conditions: HepG2 Attagene CIS-FACTORIAL M61 internal marker reporter; actives raise or lower the signal
Method in brief: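 Fluorescence from labelled cDNA fragments, separated by capillary electrophoresis, quantifies reporter induction. HepG2 cells bearing transiently transfected cis-promoter MRTUs were incubated with test chemical for 24 h; DMSO defined baseline for gain/loss fitting.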

[13] = ATG_EGR_CIS: Attagene CIS-FACTORIAL HepG2 Assay for human Early Growth Response 1 (EGR1) (AID 2282938); conditions: HepG2 Attagene CIS-FACTORIAL EGR reporter mRNA; actives raise or lower the signal
Method in brief: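 Cell-based multiplex transcription assay: HepG2 carrying transfected cis-element reporter units, 24 h chemical treatment. Fluorescence from capillary electrophoresis of RT-PCR products gives mRNA levels; fitting is bidirectional relative to DMSO.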

[14] = ATG_M_19_CIS: Attagene CIS-FACTORIAL HepG2 Assay for M19 Transcription Factor (Internal Marker) (AID 2282939); conditions: HepG2 Attagene CIS-FACTORIAL M19 internal marker reporter; actives raise or lower the signal
Method in brief: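 HepG2 cells transiently transfected with cis-regulated multiplexed reporter units, dosed 24 h. Reporter mRNA quantified by RT-PCR and capillary electrophoresis; internal background marker fitted bidirectionally versus DMSO.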

[15] = ATG_ERE_CIS: Attagene CIS-FACTORIAL HepG2 Assay for Estrogen Response Element (ERE) (AID 2282940); conditions: HepG2 ERE cis-reporter, Attagene RNA transcript; actives raise or lower the signal
Method in brief: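 HepG2 cells transiently transfected with multiplexed cis-element reporter units, measuring endogenous transcription factor activity; ERE reporter mRNA quantified after 24 h exposure by RT-PCR, fluorescent labelling, HpaI digestion and capillary electrophoresis. Bidirectional change versus DMSO.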

[16] = ATG_Ets_CIS: Attagene CIS-FACTORIAL HepG2 Assay for human Erythroblast Transformation Specific (ETS) (AID 2282941); conditions: HepG2 ETS cis-reporter transcription, actives raise or lower the signal
Method in brief: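 HepG2 cells transiently transfected with cis-promoter reporter transcription units were dosed for 24 h; reporter mRNA was measured by RT-PCR, 6-FAM primer extension, HpaI digestion and capillary electrophoresis, with bidirectional fitting against DMSO baseline.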

[17] = target: Hepatocyte nuclear factor 3-beta (Homo sapiens) (UniProt Q9Y261); experiment: ATG_FoxA2_CIS: Attagene CIS-FACTORIAL HepG2 Assay for human Forkhead box A2 (FOXA2) (AID 2282942); conditions: HepG2 cis-reporter transcription factor activity, 24 h; actives raise or lower the signal
Method in brief: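 In transiently transfected human HepG2 cells, promoter-driven reporter mRNA levels after 24 h chemical exposure are determined via RT-PCR with capillary electrophoresis. DMSO serves as baseline for bidirectional fitting.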

[18] = ATG_FoxO_CIS: Attagene CIS-FACTORIAL HepG2 Assay for human Forkhead box O (FoxO) (AID 2282943); conditions: HepG2 Attagene cis-reporter, FoxO element, mRNA; actives raise or lower the signal
Method in brief: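 24 h chemical exposure, HepG2 with transient cis-MRTU transfection. RNA extraction, oligo(dT) RT, reporter-specific PCR, primer-extension labelling, HpaI digestion, CE fragment analysis; bidirectional fit, DMSO baseline.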

[19] = ATG_GATA_CIS: Attagene CIS-FACTORIAL HepG2 Assay for human GATA Binding Protein (AID 2282944); conditions: HepG2 GATA cis-element reporter, Attagene multiplex mRNA; actives raise or lower the signal
Method in brief: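 HepG2 cells transiently transfected with multiplexed cis-element reporter units measure endogenous GATA activity; after 24 h compound exposure, reporter mRNA quantified by RT-PCR and capillary electrophoresis. Changes fitted in both directions vs DMSO.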

[20] = ATG_GLI_CIS: Attagene CIS-FACTORIAL HepG2 Assay for human Zinc Finger Protein GLI1 (AID 2282945); conditions: HepG2, Attagene cis-factorial reporter mRNA, GLI element; actives raise or lower the signal
Method in brief: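 HepG2 cells transiently transfected with cis-promoter multiplexed reporter units report endogenous transcription factor activity. After 24 h chemical exposure, reporter mRNA was quantified by RT-PCR, 6-FAM labelling, HpaI digestion and capillary electrophoresis, with bidirectional fitting against DMSO.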

Sequence of Aryl hydrocarbon receptor (Homo sapiens) (P35869 whole entry, looked up): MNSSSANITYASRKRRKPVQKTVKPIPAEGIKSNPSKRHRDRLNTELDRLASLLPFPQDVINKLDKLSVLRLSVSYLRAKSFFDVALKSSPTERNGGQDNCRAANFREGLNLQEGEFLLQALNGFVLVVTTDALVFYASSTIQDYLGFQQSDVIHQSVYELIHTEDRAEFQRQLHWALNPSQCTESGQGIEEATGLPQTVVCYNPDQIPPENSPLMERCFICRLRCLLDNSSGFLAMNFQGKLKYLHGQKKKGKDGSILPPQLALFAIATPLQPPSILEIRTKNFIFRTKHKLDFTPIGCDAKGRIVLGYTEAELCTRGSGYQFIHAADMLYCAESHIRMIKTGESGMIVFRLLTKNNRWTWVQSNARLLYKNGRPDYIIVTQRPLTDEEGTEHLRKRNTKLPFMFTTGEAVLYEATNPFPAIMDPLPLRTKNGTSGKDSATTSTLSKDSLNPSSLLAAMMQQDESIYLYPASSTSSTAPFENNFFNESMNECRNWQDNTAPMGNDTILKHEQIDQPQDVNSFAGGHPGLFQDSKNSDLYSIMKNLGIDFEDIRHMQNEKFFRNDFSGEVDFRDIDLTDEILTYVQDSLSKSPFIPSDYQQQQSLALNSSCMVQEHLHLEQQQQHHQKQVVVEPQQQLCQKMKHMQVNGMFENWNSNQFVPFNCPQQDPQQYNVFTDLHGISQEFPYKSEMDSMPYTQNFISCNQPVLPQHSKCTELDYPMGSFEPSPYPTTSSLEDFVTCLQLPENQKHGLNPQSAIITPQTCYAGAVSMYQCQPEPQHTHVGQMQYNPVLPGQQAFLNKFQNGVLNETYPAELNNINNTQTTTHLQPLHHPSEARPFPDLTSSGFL
Sequence of Hepatocyte nuclear factor 3-beta (Homo sapiens) (Q9Y261 whole entry, looked up): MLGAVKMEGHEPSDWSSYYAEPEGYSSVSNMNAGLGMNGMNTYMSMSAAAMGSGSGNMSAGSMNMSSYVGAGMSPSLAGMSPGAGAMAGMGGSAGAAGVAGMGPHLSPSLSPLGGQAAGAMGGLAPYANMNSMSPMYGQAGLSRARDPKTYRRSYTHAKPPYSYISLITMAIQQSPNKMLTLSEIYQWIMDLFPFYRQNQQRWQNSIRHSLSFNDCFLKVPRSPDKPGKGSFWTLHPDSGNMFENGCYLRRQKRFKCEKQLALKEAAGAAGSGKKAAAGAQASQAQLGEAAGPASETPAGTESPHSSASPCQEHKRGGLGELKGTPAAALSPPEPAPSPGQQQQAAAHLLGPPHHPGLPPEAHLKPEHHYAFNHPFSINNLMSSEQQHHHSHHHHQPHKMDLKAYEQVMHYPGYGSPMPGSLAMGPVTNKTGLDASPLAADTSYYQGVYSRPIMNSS
Sequence of Retinoic acid receptor alpha (Homo sapiens) (P10276 whole entry, looked up): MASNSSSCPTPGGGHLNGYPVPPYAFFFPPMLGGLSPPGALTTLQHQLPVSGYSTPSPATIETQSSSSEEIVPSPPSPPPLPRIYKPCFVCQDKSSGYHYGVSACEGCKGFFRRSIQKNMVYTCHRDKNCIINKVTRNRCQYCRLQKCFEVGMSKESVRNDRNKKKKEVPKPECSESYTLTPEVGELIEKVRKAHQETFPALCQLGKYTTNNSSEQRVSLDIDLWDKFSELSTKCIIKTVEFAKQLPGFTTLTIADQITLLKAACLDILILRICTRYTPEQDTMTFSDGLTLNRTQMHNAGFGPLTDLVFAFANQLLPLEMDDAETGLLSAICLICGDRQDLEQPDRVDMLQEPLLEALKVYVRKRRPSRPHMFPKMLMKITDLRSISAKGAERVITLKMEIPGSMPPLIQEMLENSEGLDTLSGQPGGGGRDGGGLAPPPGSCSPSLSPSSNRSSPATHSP
Sequence of CCAAT/enhancer-binding protein beta (Homo sapiens) (P17676 whole entry, looked up, the tested form may be a part): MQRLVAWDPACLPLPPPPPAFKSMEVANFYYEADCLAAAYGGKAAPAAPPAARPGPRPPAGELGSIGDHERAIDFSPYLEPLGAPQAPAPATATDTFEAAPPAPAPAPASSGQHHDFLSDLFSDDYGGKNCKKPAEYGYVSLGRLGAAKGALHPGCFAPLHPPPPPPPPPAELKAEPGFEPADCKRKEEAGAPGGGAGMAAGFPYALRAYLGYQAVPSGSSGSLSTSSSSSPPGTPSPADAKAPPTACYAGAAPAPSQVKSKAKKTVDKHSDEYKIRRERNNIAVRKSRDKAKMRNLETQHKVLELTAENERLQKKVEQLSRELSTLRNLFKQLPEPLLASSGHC
Sequence of Transcription factor E2F1 (Homo sapiens) (Q01094 whole entry, looked up): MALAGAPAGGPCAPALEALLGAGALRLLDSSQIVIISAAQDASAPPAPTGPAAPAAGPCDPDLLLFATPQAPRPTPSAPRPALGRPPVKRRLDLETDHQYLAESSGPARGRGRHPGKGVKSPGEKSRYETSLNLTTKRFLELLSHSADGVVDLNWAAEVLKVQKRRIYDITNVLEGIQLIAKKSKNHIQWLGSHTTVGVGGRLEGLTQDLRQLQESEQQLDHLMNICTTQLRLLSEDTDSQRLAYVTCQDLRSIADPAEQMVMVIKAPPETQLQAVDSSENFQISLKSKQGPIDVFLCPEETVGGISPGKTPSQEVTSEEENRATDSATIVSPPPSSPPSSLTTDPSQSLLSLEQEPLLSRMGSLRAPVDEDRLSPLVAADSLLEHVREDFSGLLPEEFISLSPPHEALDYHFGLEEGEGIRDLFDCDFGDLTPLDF

O=C1CC2CC1C1CCCC21 (stereo not given)
outcome [1]: inactive | outcome [2]: inactive | outcome [3]: inactive | outcome [4]: inactive | outcome [5]: inactive | outcome [6]: inactive | outcome [7]: inactive | outcome [8]: inactive | outcome [9]: inactive | outcome [10]: inactive | outcome [11]: inactive | outcome [12]: inactive | outcome [13]: inactive | outcome [14]: inactive | AC50 [15]: 19.8 µM (active) | outcome [16]: inactive | outcome [17]: inactive | outcome [18]: inactive | outcome [19]: inactive | outcome [20]: inactive

CCOc1nc(F)cc2nc(S(=O)(=O)Nc3c(Cl)cccc3C(=O)OC)nn12
outcome [1]: inactive | outcome [2]: inactive | outcome [3]: inactive | outcome [4]: inactive | outcome [5]: inactive | outcome [6]: inactive | outcome [7]: inactive | outcome [8]: inactive | outcome [9]: inactive | outcome [10]: inactive | outcome [11]: inactive | outcome [12]: inactive | outcome [13]: inactive | outcome [14]: inactive | outcome [15]: inactive | outcome [16]: inactive | outcome [17]: inactive | outcome [18]: inactive | outcome [19]: inactive | outcome [20]: inactive

CC(=O)OC(C)C
outcome [1]: inactive | outcome [2]: inactive | outcome [3]: inactive | outcome [4]: inactive | outcome [5]: inactive | outcome [6]: inactive | outcome [7]: inactive | outcome [8]: inactive | outcome [9]: inactive | outcome [10]: inactive | outcome [11]: inactive | outcome [12]: inactive | outcome [13]: inactive | outcome [14]: inactive | outcome [15]: inactive | outcome [16]: inactive | outcome [17]: inactive | outcome [18]: inactive | outcome [19]: inactive | outcome [20]: inactive

CCCCCCCCc1ccc(Nc2ccc(CCCCCCCC)cc2)cc1
outcome [1]: inactive | outcome [2]: inactive | outcome [3]: inactive | outcome [4]: inactive | outcome [5]: inactive | outcome [6]: inactive | outcome [7]: inactive | outcome [8]: inactive | outcome [9]: inactive | outcome [10]: inactive | outcome [11]: inactive | outcome [12]: inactive | outcome [13]: inactive | outcome [14]: inactive | outcome [15]: inactive | outcome [16]: inactive | outcome [17]: inactive | outcome [18]: inactive | outcome [19]: inactive | outcome [20]: inactive

O=C1OC(=O)c2cc(Oc3ccc4c(c3)C(=O)OC4=O)ccc21
outcome [1]: inactive | outcome [2]: inactive | outcome [3]: inactive | outcome [4]: inactive | outcome [5]: inactive | outcome [6]: inactive | outcome [7]: inactive | outcome [8]: inactive | outcome [9]: inactive | outcome [10]: inactive | outcome [11]: inactive | outcome [12]: inactive | outcome [13]: inactive | outcome [14]: inactive | outcome [15]: inactive | outcome [16]: inactive | outcome [17]: inactive | outcome [18]: inactive | outcome [19]: inactive | outcome [20]: inactive

CCOc1ccc(N)c([N+](=O)[O-])c1
outcome [1]: inactive | outcome [2]: inactive | outcome [3]: inactive | outcome [4]: inactive | outcome [5]: inactive | outcome [6]: inactive | outcome [7]: inactive | outcome [8]: inactive | outcome [9]: inactive | outcome [10]: inactive | outcome [11]: inactive | outcome [12]: inactive | outcome [13]: inactive | outcome [14]: inactive | outcome [15]: inactive | outcome [16]: inactive | outcome [17]: inactive | outcome [18]: inactive | outcome [19]: inactive | outcome [20]: inactive

CCCCCCCC[N+](C)(CCCCCCCC)CCCCCCCC
outcome [1]: inactive | outcome [2]: inactive | outcome [3]: inactive | outcome [4]: inactive | outcome [5]: inactive | outcome [6]: inactive | outcome [7]: inactive | outcome [8]: inactive | outcome [9]: inactive | outcome [10]: inactive | outcome [11]: inactive | outcome [12]: inactive | outcome [13]: inactive | outcome [14]: inactive | outcome [15]: inactive | outcome [16]: inactive | outcome [17]: inactive | outcome [18]: inactive | outcome [19]: inactive | outcome [20]: inactive
